Assay results reported in PubChem BioAssay AID492992 (Johns Hopkins Ion Channel Center, 2010).
Out of some 4,900 compounds screened, about 2,100 (43%) were called active.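 How the source made its calls: active means thallium signal inhibited by more than 5 SD of the compound-free buffer control wells, on both duplicate plates; inactive means the rest.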 The set was probably picked from earlier hits. The entries come from a sample that favours actives as a whole.

The molecules below were run against Potassium channel subfamily K member 9 (Homo sapiens) (UniProt Q9NPC2) (assay: blockers of human TASK-3 (KCNK9) channel – HEK293 cells, thallium flux, duplicate, confirmation (AID 492992;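 on inhibition: 0% = assay buffer control wells without compound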)). Settings: FluxOR thallium flux fluorescence, at 10 µM; stronger effect = higher value.
Potassium channel subfamily K member 9 (Homo sapiens), sequence (Q9NPC2 whole entry, looked up): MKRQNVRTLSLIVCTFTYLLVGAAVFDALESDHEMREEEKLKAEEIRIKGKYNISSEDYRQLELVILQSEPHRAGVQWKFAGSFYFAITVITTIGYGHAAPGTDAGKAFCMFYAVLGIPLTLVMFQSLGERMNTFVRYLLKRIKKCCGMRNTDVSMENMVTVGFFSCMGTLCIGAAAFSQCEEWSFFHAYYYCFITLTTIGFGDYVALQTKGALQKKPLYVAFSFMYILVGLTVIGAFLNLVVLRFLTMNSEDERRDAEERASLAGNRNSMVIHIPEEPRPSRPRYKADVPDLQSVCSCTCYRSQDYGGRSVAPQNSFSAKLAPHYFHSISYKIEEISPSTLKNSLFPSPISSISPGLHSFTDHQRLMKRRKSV
In the case of CCCCCCN=C(CC)c1c(O)n(CCCC)c(=O)[nH]c1=O, the inhibition is reported as 46.5% (active). With CCOC(=O)C1SC2(C(F)(F)C(F)F)CC1(O)c1c(c(OC)c3occc3c1OC)O2 (stereo unspecified) the inhibition was 23.5% (active). In the case of CC(C)(C)c1ccc(OC(=O)N2CCCCC2)cc1, the inhibition is reported as “inactive”. CC(C)(C)c1ccc(CN2C(=O)CN=C(c3ccccc3)c3ccccc32)cc1 was tested, and the inhibition was 59% (active). With CC(C)n1c(=O)c(C=Nc2ccc(Br)cc2)c(O)n(Cc2ccco2)c1=O the inhibition was “inactive”. With CCCCCCCCCCCCn1ccc(=N)cc1 the inhibition was 52.5% (active).
